Measurements from PubChem BioAssay AID1347051 (National Center for Advancing Translational Sciences (NCATS), 2019).
About 980 (70%) of roughly 1,400 compounds were called active. Roughly 16% stayed inconclusive and do not appear here. Calls come from the whole dose curve. The set was probably picked from earlier hits. A selection follows.

assay: Natriuretic polypeptide receptor (hNpr1) antagonism - Counterscreen GloSensor control cell line; conditions: HEK293 GloSensor cGMP, SNP-stimulated, luminescence; series mostly up to 57.6 µM; note: nearly all actives have a fitted effect of over 70% in size
Description: cGMP production was measured using a circular permutated firefly luciferase (FLuc) enzyme functionally linked to the cGMP binding domain of human phosphodiesterase 5 (GloSensor technology pGS-40F, (Fan, F. et al. 2008). The cGMP-sensor was expressed in human embryonic kidney 293 (HEK-293) cells and FLuc activity was measured after stimulation with the NO-donor sodium nitroprusside (SNP). SNP activates the endogenously expressed soluble guanylyl cyclase (GC) producing cGMP which then binds to the GloSensor resulting in FLuc activation, the enzymatic activity of which can be measured as bioluminescence with addition of luciferin substrate. F. Fan, B. F. Binkowski, B. L. Butler, P. F. Stecha, M. K. Lewis, K. V. Wood, Novel genetically encoded biosensors using firefly luciferase. ACS Chem Biol 3, 346-351 (2008).
PROTOCOL TABLE (as described by Inglese J, Shamu CE and Guy RK. 2007) SEQUENCE No. (e.g., 1, 2, 3, etc.); PARAMETER (e.g., Cells, Incubation, Reagent, etc.); VALUE and DESCRIPTION. 1. Cells. Seed 1500 HEK293 cGMP-sensor cells per well in 4uL into Greiner 1536-well white/solid bottom high base, TC plates. 2. Incubation. Incubate plated cells at 37C in 5% CO2, 95% RH overnight. 3. Reagent. Add 1uL per well GloSensor reagent from Promega (2% final concentration) or CO2 independent media vehicle control to respective columns of Greiner 1536-well plates. 4. Incubation. Incubate plated cells at room temperature for 2 h, protect from light. 5. Compounds. Library compounds and DMSO vehicle control added at 23nL per well, transferred by Pin Tool. 6. Incubation. Incubate plated cells for 30 min. at room temperature, protect from light. 7. Detector. GloSensor baseline pre-read luminescence measured using CCD-based camera (Viewlux). 8. Compound. Add 1uL of sodium nitroprusside (SNP) to 50 uM final concentration to stimulate soluble guanylyl cyclase (GC) or CO2 independent media as vehicle control. 9. Incubation. Incubate treated cells at room temperature for 20 min., protect from light. 10. Detector. GloSensor post-SNP luminescence measured using CCD-based camera (Viewlux). NOTES (numbers refer to Sequence numbers above; values are from representative experiments) 1. HEK293 cells expressing GIP/pGS-40F were grown to 85-95% confluence (48-72 h) in T175 culture flasks (CO2 independent media supplemented with 10% FBS, 1% Pen/Strep antibiotics, and 1 ug/mL puromycin). Trypsinize and harvest cells from T175 culture flasks and filter through 40 um cell strainer. Cells counted with Invitrogen Countess (30,000,000 - 50,000,000 cells/flask). Cells diluted to a final concentration of 375 cells/uL in CO2 independent media and a Millipore multidrop used to dispense 1500 cells per well (4uL/well) into 13 1536-well Greiner White/Solid bottom, high base tissue-culture treated (TC) plates and one Aurora 1536-well Black/Clear bottom, low base, TC plate (for visual inspection of cell health throughout the duration of the assay). 2. Cells incubated for 24 h. at 37C in 95% RH incubator with metal lid having gas-exchange holes. 3. Prepare GloSensor Reagent (Promega): Reconstitute GloSensor luciferase substrate by adding 8.2mL Hepes buffer to 250mg substrate, mix well, protect from light and stored at -80C. Prepare a fresh 12% GloSensor solution in CO2 independent supplemented plating media (see above). Mix well and store at ambient temperature, protected from light. 1uL 12% GloSensor Luciferase Reagent added (2% final concentration) to respective columns of 13 x 1536-well Greiner plate with BioRaptr, 1uL CO2 independent plating media added to respective columns as vehicle control with BioRaptr. 4. Cells incubated for 2 h. at ambient temperature, protected from light with metal lid having gas-exchange holes. 5. 23nL of library compounds or DMSO vehicle control transferred to 13 Greiner white/solid bottom high base, TC plates in 11 interplate 1:3 titrations (see Yasgar, A. et al. 2008) with Pintool. 6. […]
Potency is the fitted concentration of half-maximal effect.

Structure (SMILES)	Potency
Cc1noc(C)c1-c1cc(-c2ccccc2Oc2ccccc2)cn2cncc12	inactive
CN1CCN(C(=O)C(C)(C)Oc2nn(Cc3cccc(Cl)c3)c3ccccc23)CC1	inactive
COc1ccc(CC(=O)N2CCC(Cc3nc(-c4ccccc4)no3)CC2)cc1OC	13.7 µM (active)
O=C(c1ccc(Cl)cc1)N1CCCC(n2cc(-c3nc(-c4ccccc4)no3)nn2)C1 (stereo unspecified)	13.7 µM (active)
COc1ccccc1Nc1cnc2ccc(N(C)Cc3cccnc3)nn12	35.3 µM (active)
CN(Cc1csc(-c2ccccc2)n1)c1cc(C2CC(O)C2)nc(N)n1 (stereo unspecified)	1.93 µM (active)
O=c1[nH]c(C2CCCN(Cc3ccccn3)C2)nn1-c1ccc(Cl)cc1 (stereo unspecified)	9.68 µM (active)
O=C(c1ccc(F)cc1F)N1CCN(c2cc(-c3ccc(Cl)cc3)[nH]n2)CC1	17.2 µM (active)
Cc1cc(N2CCCC(Cn3cc(Cc4ccccc4)nn3)C2)nc(N)n1 (stereo unspecified)	4.85 µM (active)
O=C(c1ccccn1)N1CC(Oc2ccc(-c3noc(C4CC4)n3)cc2)C1	13.7 µM (active)
CC(C)c1nncn1C1CCN(S(=O)(=O)c2cccc(Br)c2)CC1	24.3 µM (active)
CC(C)(C)c1csc(NC(=O)c2ccc3c(c2)OCCN(C2CCC2)C3)n1	25 µM (active)
CC1=NS(=O)(=O)N(C)C=C1C(=O)OCc1nc(-c2ccc(C)cc2)no1	8.62 µM (active)
COc1cccc(NC(=O)Cn2c(N(C)Cc3ccccc3)nc(C)cc2=O)c1	10.9 µM (active)
CC1(CCCCc2ccccc2)COc2ccc(C(=O)N3CC[S+](=O)([O-])CC3)cc2N1 (stereo unspecified)	inactive
Cc1nn2c(c1-c1ccnn1C(C)C)N(CC1CCOCC1)CCC2	inactive
CC1(C(=O)NCc2ccc3c(c2)OCO3)CCc2cnc(NCc3ccccc3)nc21 (stereo unspecified)	44.4 µM (active)
N#Cc1cccc(CN2CCC(C3=NC(O)c4cc(F)ccc4N3)CC2)c1 (stereo unspecified)	19.3 µM (active)
O=C(NCC1CC1)c1nc2c(o1)CCN(Cc1cccc(F)c1F)CC2	22.2 µM (active)
O=C(c1ccc2cc[nH]c2c1)N1CCC2(CC1)N=C(c1ccc(Cl)cc1)NO2	15.3 µM (active)
O=[S+]1([O-])NCC2(CCCN(Cc3ccc(C(F)(F)F)cc3)C2)Oc2ncccc21 (stereo unspecified)	15.3 µM (active)

Structure (SMILES)	Potency
COc1ccc(-c2noc(CC3CCN(C(=O)Cc4ccc(OC)c(OC)c4)CC3)n2)cc1	3.85 µM (active)
Cc1ccc(OCc2nc(C3CCN(C(=O)CCc4nc5ccc(Cl)cc5[nH]4)CC3)no2)cc1	24.3 µM (active)
CC(C)c1cc(C(=O)N2CCC(n3cc(-c4ccccn4)nn3)CC2)n(C)n1	15.3 µM (active)
COc1ccc(OCC2(C)COc3ccc(C(=O)Nc4cccnc4)cc3N2)cc1 (stereo unspecified)	49.8 µM (active)
Cc1ccc2c(c1)nc1n2[C@@H](CNS(=O)(=O)c2ccccc2)COC1	35.3 µM (active)
COc1cccc(CNC(=O)Cn2c(N(C)Cc3ccccc3)nc(C)cc2=O)c1OC	24.3 µM (active)
OC1(Cc2cc(-c3ccccc3)no2)CCN(c2ncncn2)CC1	6.85 µM (active)
Cc1c[nH]c(CN2CCCC(CCc3ccc(F)cc3F)C2)c(C)c1=O (stereo unspecified)	2.43 µM (active)
Cc1nn2c(c1-c1ccccc1-c1ccccc1)N(CC1CC1)CCC2	2.8 µM (active)
Cc1nc(-c2ccncc2)ncc1C(C)Nc1ncnc(C)c1C (stereo unspecified)	19.3 µM (active)
O=C(Cc1c[nH]c2ncc(-c3ccccc3F)cc12)N1CCOCC1	28 µM (active)
COc1ccc(-c2noc(CC3CCN(C(=O)Cc4ccc(C)cc4)CC3)n2)cc1	30.6 µM (active)
CCc1ccc(C(=O)N2CCN(c3cc(-c4ccc(F)cc4)[nH]n3)CC2)cc1	21.7 µM (active)
O=C1Nc2ccccc2CN(Cc2ccccc2)C12CCNCC2	inactive
O=C(c1cc(F)ccc1Cl)N1CCN(c2cc(-c3ccc(F)cc3)[nH]n2)CC1	24.3 µM (active)
CCN(CCCNC(=O)c1nnn2cc(-c3ccccc3)[nH]c(=O)c12)c1ccccc1	inactive
O=C(NCc1nnc2cc(-c3nc(C4CC4)no3)ccn12)c1ccc(F)cc1Cl	12.2 µM (active)
COc1cccc(C2Cn3nnc(-c4nc(-c5ccccc5)no4)c3CO2)c1 (stereo unspecified)	inactive
Cc1cccc(C(=O)N2CCC3(CC2)CC(N(Cc2ccc(F)cc2)C2CC2)CCO3)c1 (stereo unspecified)	inactive
Fc1ccc(CNC[C@H]2Cn3c(-c4ccc5c(c4)OCCO5)cnc3CO2)cc1	inactive
COc1ccc(C(CC(=O)N(C)Cc2cc(C3CC3)n[nH]2)c2ccccc2)cc1 (stereo unspecified)	inactive

Structure (SMILES)	Potency
Cc1cccc(CN2CCc3nc(C(=O)Nc4ccc(Cl)cc4)oc3CC2)c1	8.86 µM (active)
O=C(c1ccccc1)N1CCNc2cnc(Nc3cccc(C(F)(F)F)c3)nc2C1	22.2 µM (active)
O=C(c1ccccc1)N1CCC(C(=O)N2CCC(Cc3nc(-c4ccc(F)cc4)no3)CC2)CC1	13.7 µM (active)
COc1ccc(C2Cn3nnc(C(=O)N4CCN(C(=O)c5cccc(Cl)c5)CC4)c3CO2)cc1 (stereo unspecified)	12.2 µM (active)
O=C(c1ccc(F)cc1Cl)N1CCC(n2cc(-c3nc(-c4ccccc4)no3)nn2)C1 (stereo unspecified)	4.32 µM (active)
COc1ccc(CN2C(=O)CO[C@H]3CN(Cc4ccc5c(c4)OCO5)C[C@H]32)cc1	28 µM (active)
O=C1c2cnc(-c3ccc(Cl)cc3)nc2OCCN1Cc1ccccc1	35.3 µM (active)
COc1ccc(C(=O)N2CCC(n3cc(-c4nc(C(C)C)no4)nn3)CC2)cc1F	inactive
O=C1NCN(Cc2ccc(Cl)cc2)C12CCN(Cc1ccccc1)CC2	13.7 µM (active)
C1CCC(COCCc2noc(C3CNC3)n2)C1	21.7 µM (active)
Cc1ccc(C(=O)N2CCN(c3cc(-c4ccc(Cl)cc4)[nH]n3)CC2)c(C)c1	6.11 µM (active)
COc1ccc(-c2noc(CC3CCN(C(=O)CC4CCCCC4)CC3)n2)cc1	8.62 µM (active)
COc1ccc(C2Cn3nnc(C(=O)N4CCN(C(=O)c5ccc(C)cc5C)CC4)c3CO2)cc1 (stereo unspecified)	21.7 µM (active)
CN(C)CCNC(=O)C(C)(C)Oc1nn(Cc2cccc(Cl)c2)c2ccccc12	inactive
COc1cccc(C2C(C(=O)Nc3ccccc3)=C(C)N=C3SC=C(CC(=O)NCC(C)C)N32)c1 (stereo unspecified)	inactive
COc1ccc(CCNC(=O)c2noc(-c3ccc(C)cc3)n2)cc1OC	21.7 µM (active)
COc1ccc(-c2noc(CC3CCN(C(=O)Cc4ccccc4)CC3)n2)cc1	27.3 µM (active)
Cc1noc(C)c1-c1cnc2[nH]cc(CC(=O)N3CCOCC3)c2c1	22.2 µM (active)
COc1cccc(-c2noc(CC3CCN(C(=O)c4ccc(F)cc4)CC3)n2)c1	4.85 µM (active)
